Laboratory results reported in PubChem BioAssay (NCATS).
Records with an inconclusive call do not appear. The source made the active and inactive calls.

Assay: qHTS for identification of novel therapeutic agents for treatment of microphthalmiaassociated transcription factor (MiT) renal cell carcinoma (RCC) (AID 1963991)
Settings: CellTiter-Glo, 48 h; for Potency: active = Z-AUC below -0.8 in all three lines; for z-score: stronger effect = lower value
Source text: PI: Marston Linehan Ph.D.
Urologic Oncology Branch, Center for Cancer Research (CCR)
National Cancer Institute (NCI), National Institute of Health (NIH), Bethesda, Maryland
MiT-Renal Cell Carcinoma (RCC) is characterized by genomic translocations involving microphthalmia-associated transcription factor (MiT) family members TFE3, TFEB, or MITF. MiT-RCC represents a specific subtype of sporadic RCC that is predominantly seen in young patients and can present with heterogeneous histological features making diagnosis challenging. Moreover, the disease biology of this aggressive cancer is poorly understood and there is no accepted standard of care therapy for patients with advanced disease. Tumor-derived cell lines have been established from human TFE3-RCC providing useful models for preclinical studies. TFE3-RCC tumor derived cell lines and their tissues of origin were characterized by IHC and gene expression analyses. An unbiased high-throughput drug screen was performed to identify novel therapeutic agents for treatment of MiT-RCC. Potential therapeutic candidates were validated in in vitro and in vivo preclinical studies. Mechanistic assays were conducted to confirm the on-target effects of drugs. The results of a high-throughput small molecule drug screen utilizing three TFE3-RCC tumor-derived cell lines identified five classes of agents with potential pharmacological efficacy, including inhibitors of phosphoinositide-3-kinase (PI3K) and mechanistic target of rapamycin (mTOR), and several additional agents, including the transcription inhibitor Mithramycin A. Upregulation of the cell surface marker GPNMB, a specific MiT transcriptional target, was confirmed in TFE3-RCC and evaluated as a therapeutic target using the GPNMB-targeted antibody-drug conjugate CDX-011. […] The results of the high-throughput drug screen and validation studies in TFE3-RCC tumor-derived cell lines have provided in vitro and in vivo preclinical data supporting the efficacy of the PI3K/mTOR inhibitor.
SEQUENCE No. (e.g., 1, 2, 3, etc.); […] (e.g., Cells, Incubation, Reagent, etc.); VALUE; DESCRIPTION.
1; Cells; 3 uL; white, solid-bottom Grenier assay plate.
2; Compounds; 23 nL; Kalypsis pin-tool (Wako USA).
3; Incubation; 48 hr; 37 C, 5% CO2, 95% humidity.
4; Reagent; 3 uL; CellTiter-Glo reagent (Promega).
5; Incubation; 15 min; room temperature.
6; Detection; Luminescence; ViewLux plate reader (PerkinElmer).
NOTES (numbers refer to Sequence numbers above)
1. Quantitative high-throughput screening (qHTS) of 1912 pharmacologically defined small molecule compounds was conducted on three TFE3-fusion cell lines bearing three different fusion partners (UOK109, UOK124, UOK145). Briefly, 500 cells in complete growth media were plated into white, solid-bottom, 1536-well tissue culture treated plates (Grenier Cat. 789173-F) using a Multidrop Combi cassette dispenser.
2. Twenty-three nanoliter of 1912 pharmacologically defined small molecule compounds of the NCATS Mechanism Interrogation PlatE (MIPE) version 4.0 were added to each assay plate using a Pintool Dispenser (Wako) equipped with 1536 pin head.
3. Plates were covered with stainless steel gasketed lids and incubated for 48 hours at standard cell culture conditions.
4. Viability was assessed by adding 3uL of CellTiter-Glo detection reagent (Promega).
5. Plates were covered with gasket lids and incubated for 15 minutes at room temperature.
6. Luminescence was measured on a ViewLux plate reader (PerkinElmer). Post-screen data processing used DMSO controls as 100% viability and empty wells as 0% viability and dose response curve fitting was done for all 11 concentrations for each compound.

[1] = TFE3-RCC UOK109 viability, measured here: UOK109 Z-AUC
[2] = TFE3-RCC viability, measured here: UOK124 Z-AUC
[3] = TFE3-RCC viability, measured here: UOK145 Z-AUC
Potency is read from the fitted curve at half-maximal effect.

Q: For COc1ccc(-c2ccc3ncc4c(c3c2)n(-c2ccc(N3CCNCC3)c(C(F)(F)F)c2)c(=O)n4C)cn1, which Potency (TFE3-RCC UOK109 viability) is on record?
A: Its Potency is 1480 nM (active).

Q: And the z-score [1]?
A: Its z-score is -2.72.

Q: And the z-score [2]?
A: Its z-score is -3.95.

Q: And the z-score [3]?
A: Its z-score is -3.85.

Q: With CN(C)CCN(C)C(=O)c1ccc(NC(=O)Nc2ccc(-c3nc(N4CCOCC4)c4ccn(CC(F)(F)F)c4n3)cc2)cc1 as the compound, how does the Potency (TFE3-RCC UOK109 viability) read?
A: Its Potency is 1320 nM (active).

Q: What about the z-score [1] of the same compound?
A: The z-score was -2.71.

Q: And the z-score [2]?
A: The z-score was -3.06.

Q: What about the z-score [3] of the same compound?
A: Its z-score is -1.67.

Q: With NC[C@H]1O[C@H](O[C@@H]2[C@@H](O)[C@@H](O[C@H]3O[C@H](CO)[C@@H](O)[C@H](N)[C@@H]3O)[C@H](N)C[C@@H]2N)[C@H](O)[C@@H](O)[C@H]1O as the compound, how does the z-score [1] read?
A: The z-score was 1.51.

Q: What about the z-score [2] of the same compound?
A: Its z-score is 0.542.

Q: What about the z-score [3] of the same compound?
A: The z-score was 0.0704.

Q: Which z-score [1] does the source give for C[C@@H]1CCO[C@H]2Cn3cc(C(=O)NCc4ccc(F)cc4F)c(=O)c(O)c3C(=O)N12 here?
A: The z-score was 0.807.

Q: And the z-score [2]?
A: The z-score was 0.941.

Q: And the z-score [3]?
A: Its z-score is 1.66.

Q: Which z-score [1] does the source give for C[C@@H](O)[C@H]1C(=O)N2C(C(=O)OCOC(=O)C(C)(C)C)=C(SC3CN(C4=NCCS4)C3)[C@H](C)[C@H]12 here?
A: The z-score was 1.65.

Q: And the z-score [2]?
A: The z-score was -0.138.

Q: And the z-score [3]?
A: The z-score was 0.788.

Q: Which z-score [1] does the source give for O=C(O)C1=CC(O)C(O)[C@H](O)C1 (stereo partly specified) here?
A: The z-score was 1.04.

Q: What about the z-score [2] of the same compound?
A: Its z-score is 0.866.

Q: What about the z-score [3] of the same compound?
A: The z-score was 0.319.

Q: With CCCCC[C@H](O)C=C[C@H]1[C@H](O)CC(=O)[C@H]1CCCCCCC(=O)O as the compound, how does the z-score [1] read?
A: The z-score was 1.1.

Q: What about the z-score [2] of the same compound?
A: The z-score was 0.386.

Q: And the z-score [3]?
A: The z-score was 1.28.

Q: Which z-score [1] does the source give for CC(=O)OCC(=O)[C@@]12OC(C)(C)O[C@H]1C[C@H]1[C@@H]3C[C@H](F)C4=CC(=O)C=C[C@]4(C)[C@@]3(F)[C@@H](O)C[C@@]12C here?
A: Its z-score is 0.123.

Q: What about the z-score [2] of the same compound?
A: The z-score was 0.68.

Q: What about the z-score [3] of the same compound?
A: Its z-score is 0.0965.

Q: With CNC1[C@H](O)C(O[C@@H]2C(O)C(O[C@H]3O[C@H]([C@@H](C)NC)CC[C@H]3N)[C@@H](N)C[C@H]2N)OC[C@]1(C)O (stereo partly specified) as the compound, how does the z-score [1] read?
A: The z-score was 0.654.

Q: And the z-score [2]?
A: Its z-score is 0.386.

Q: And the z-score [3]?
A: Its z-score is 0.886.

Q: Which z-score [1] does the source give for COc1cccc(OC)c1-c1cc(C(=O)NC2(C(=O)O)C3CC4CC(C3)CC2C4)nn1-c1ccnc2cc(Cl)ccc12 (stereo unspecified) here?
A: Its z-score is 1.18.

Q: What about the z-score [2] of the same compound?
A: The z-score was 0.441.

Q: What about the z-score [3] of the same compound?
A: The z-score was 0.707.

Q: For CC1(C)[C@H]2CC[C@]3(C)[C@@H](C(=O)C=C4[C@@H]5C[C@@](C)(C(=O)O)CC[C@]5(C)CC[C@]43C)[C@@]2(C)CC[C@@H]1O, which z-score [1] is on record?
A: Its z-score is 0.727.

Q: And the z-score [2]?
A: Its z-score is 0.724.

Q: And the z-score [3]?
A: The z-score was 0.985.

Q: Which results are given for C[C@]12C=CC(=O)C=C1CC[C@@H]1[C@@H]2[C@@H](O)C[C@@]2(C)[C@@H]1CC[C@]2(O)C(=O)CO?
A: z-score [1]: 0.748; z-score [2]: 0.34; z-score [3]: -1.47

Q: For COc1ccc(-c2nc3ccc(C4=NNC(=O)CC4C)cc3[nH]2)cc1 (stereo unspecified), which z-score [1] is on record?
A: Its z-score is 0.403.

Q: What about the z-score [2] of the same compound?
A: Its z-score is 0.3.

Q: And the z-score [3]?
A: The z-score was 0.145.
